Laboratory results from PubChem BioAssay (NCATS).
Results filed as inconclusive are left out. Active and inactive are the calls of the source. Calls follow the shape of the dose curve; as a rule, active = well fitted inhibition curve with a large enough effect; inconclusive = small, poorly fitted or top-dose-only effect; inactive = flat fitted curve, though single readings scatter.

Columns and labels:
Test in all cases: qHTS profiling for inhibitors of Plasmodium falciparum proliferation (AID 504749); also: nearly all actives have a fitted effect of over 60% in size
Conditions in all cases: P. falciparum in erythrocytes, SYBR Green DNA, 72 h; series mostly up to 28.7 µM
CP269 = tested on: CP269
In short: (§1)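 Readout was DNA-dye fluorescence from lysed cultures, ex 485/em 535 nm. Parasitized red cells had grown 72 h with compound; data scaled between 0.29 uM artemisinin and DMSO wells and corrected using vehicle-only plates.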

CP286 = tested on: CP286
In short: as §1

CP291 = tested on: CP291
In short: as §1

CP297 = tested on: CP297
In short: as §1

CP305 = tested on: CP305
In short: as §1

CP315 = tested on: CP315
In short: as §1

CP325 = tested on: CP325
In short: as §1

CP329 = tested on: CP329
In short: as §1

CP335 = tested on: CP335
In short: as §1

DFO2036 = tested on: DFO2036
In short: as §1

DIV14 = tested on: DIV14
In short: as §1

DIV17 = tested on: DIV17
In short: as §1

DIV30 = tested on: DIV30
In short: as §1

Dd2 = tested on: Dd2
In short: as §1

ECU = tested on: ECU
In short: as §1

FAB9 = tested on: FAB9
In short: as §1

GB4 = tested on: GB4
In short: as §1

HB3 = tested on: HB3
In short: as §1

ICS = tested on: ICS
In short: as §1

JCK = tested on: JCK
In short: as §1

Measured: Potency

CCCCc1ncc(/C=C(\Cc2cccs2)C(=O)O)n1Cc1ccc(C(=O)O)cc1
inactive: all assays above

CCCCCCCCCCCCCCCC(=O)NCCO
inactive: all assays above

CC1(C)OC(=O)NC1=O
inactive: all assays above

CCCCCCCCCCCCOS(=O)(=O)O
inactive: all assays above

COc1ccccc1O
inactive: all assays above

Oc1cccc(O)c1
inactive: all assays above

N[C@@H](CSCCCO)C(=O)O
inactive: all assays above

CC1(C)[C@@H]2CC[C@@]1(C)C(=O)C2
inactive: all assays above

O=c1cc(CO)occ1O
inactive: all assays above

CCCOC(=O)c1ccccc1
inactive: all assays above

O=C1NS(=O)(=O)c2ccccc21
inactive: all assays above

Nc1nc2c(ncn2CCC(CO)CO)c(=O)[nH]1
inactive: all assays above

CC(=O)CCC(=O)O
inactive: all assays above

CCCCN(CCCC)CCCOC(=O)c1ccc(N)cc1
inactive: all assays above

O=c1cc[nH]c(=O)[nH]1
inactive: all assays above

CCN(CC)CCNC(=O)c1cc(Cl)c(N)cc1OC
inactive: all assays above

O=S(=O)(O)NC1CCCCC1
inactive: all assays above

CCOc1ccc2ccccc2c1C(=O)N[C@@H]1C(=O)N2[C@@H]1SC(C)(C)[C@@H]2C(=O)O
inactive: all assays above

O=C(O)[C@@H]1CSCN1
inactive: all assays above

NC(=O)NC(=O)Cc1ccccc1
inactive: all assays above

CC12CCC(CC1)C(C)(C)O2
inactive: all assays above

Cc1ncc(COP(=O)(O)O)c(C=O)c1O
inactive: all assays above

Nc1ccc(S(=O)(=O)NC(=O)c2ccccc2)cc1
inactive: all assays above

C[C@H](N)[C@H](O)c1cccc(O)c1
inactive: all assays above

CC(O)CN(CCN(CC(C)O)CC(C)O)CC(C)O (stereo not given)
inactive: all assays above

O=C(O)CC(O)C(=O)O (stereo not given)
inactive: all assays above

C=Cc1c(C)c2cc3[nH]c(cc4nc(cc5nc(cc1[nH]2)C(C)=C5CCC(=O)O)C(CCC(=O)O)=C4C)c(C)c3C=C
inactive: all assays above

CCCCOc1cc(C(=O)OCCN(CC)CC)ccc1N
inactive: all assays above
